Source: PubChem BioAssay
HT1080 IDH1KD tx: qHTS for induction of synthetic lethality in tumor cells producing 2HG: qHTS for the HT-1080-IDH1KD cell line. HT-1080 IDH1 knockdown viability, ATP luminescence, 48 h. Potency, µM (doses to about 46.1 µM), without a hit: at the top dose activity, negative = toxicity, actives largely listed as cytotoxic. 360,000 tested, 2% active. AID 686971, 2013;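 note: potency is the fitted concentration of half-maximal effect; 0% = DMSO wells and -100% = cell-free medium wells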
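Luminescent ATP read-out (CellTiter-Glo, 10 min at room temperature) after 48 h compound exposure at 37 °C gave viability of IDH1-knockdown HT-1080 cells. Activity was normalised to DMSO and cell-free wells, then fitted as concentration-response curves.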
TDP1 cell noCPT: qHTS for Inhibitors of human tyrosyl-DNA phosphodiesterase 1 (TDP1): qHTS in cells in absence of CPT; 420,000 tested, 15% active; DT40 Tdp1-/- hTDP1 cells, no CPT, ATP luminescence, 48 h; Potency, µM (top dose mostly 46.2 µM), without a hit: at the highest dose activity change, negative = growth inhibition, hits mostly inhibitors; note: potency is the fitted concentration of half-maximal effect; nearly all actives have a fitted effect of over 55% in size
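Readout: luminescence from CellTiter-Glo after 30 min in the dark at RT. Cells: DT40 Tdp1-/- with stable hTDP1, 400/well. Exposure: compounds alone, ≥48 hr, 37 °C.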
DT40 TDP1 CPT: qHTS for Inhibitors of human tyrosyl-DNA phosphodiesterase 1 (TDP1): qHTS in cells in presence of CPT. chicken DT40 Tdp1-/-;hTDP1 cells + 20 nM CPT, ATP luminescence, 48 h. 420,000 tested, 12% active. Potency, µM (doses to about 46.2 µM), for inactives: top-dose activity change, negative = growth inhibition, hits mostly inhibitors; note: potency is the fitted concentration of half-maximal effect; nearly all actives have a fitted effect of over 55% in size
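Cell growth measured by CellTiter-Glo luminescence after a minimum 48 h, 37 C compound exposure with 20 nM CPT in Tdp1-knockout DT40 cells stably expressing hTDP1, seeded 400/well; qHTS titration format.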
HT1080-NT tox: qHTS for induction of synthetic lethality in tumor cells producing 2HG: qHTS for the HT-1080-NT fibrosarcoma cell line; HT-1080-NT fibrosarcoma viability, CellTiter-Glo ATP luminescence, 48 h; Potency, µM (titrated, usually from 46.1 µM), without a hit: at the highest dose activity, negative = less viability, usual class: cytotoxic; 360,000 tested, 1.6% active;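 note: NT is the 2HG producing partner of a matched IDH1 knockdown line; potency is the fitted concentration of half-maximal effect; 0% = DMSO-treated cells and -100% = media-only wells without cells; nearly all actives have a fitted effect of over 55% in size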
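A 48-hour cytotoxicity screen used HT-1080-NT cells plated 2 hours before compound delivery. ATP-based CellTiter-Glo luminescence measured viability, normalized to DMSO and no-cell controls.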
12-LOX inh: Primary qHTS assay for inhibitors of human arachidonate 12S-lipoxygenase (ALOX12): Round 2; Polyunsaturated fatty acid lipoxygenase ALOX12 (Homo sapiens), P18054; Potency, µM (top dose mostly 108 µM), inactives show at the highest dose activity change, negative = inhibition, usual class: inhibitors; purified 12hLO, xylenol orange hydroperoxide absorbance; 580,000 tested, 1.1% active; note: potency is the fitted concentration of half-maximal effect
Target sequence (P18054 whole entry, looked up): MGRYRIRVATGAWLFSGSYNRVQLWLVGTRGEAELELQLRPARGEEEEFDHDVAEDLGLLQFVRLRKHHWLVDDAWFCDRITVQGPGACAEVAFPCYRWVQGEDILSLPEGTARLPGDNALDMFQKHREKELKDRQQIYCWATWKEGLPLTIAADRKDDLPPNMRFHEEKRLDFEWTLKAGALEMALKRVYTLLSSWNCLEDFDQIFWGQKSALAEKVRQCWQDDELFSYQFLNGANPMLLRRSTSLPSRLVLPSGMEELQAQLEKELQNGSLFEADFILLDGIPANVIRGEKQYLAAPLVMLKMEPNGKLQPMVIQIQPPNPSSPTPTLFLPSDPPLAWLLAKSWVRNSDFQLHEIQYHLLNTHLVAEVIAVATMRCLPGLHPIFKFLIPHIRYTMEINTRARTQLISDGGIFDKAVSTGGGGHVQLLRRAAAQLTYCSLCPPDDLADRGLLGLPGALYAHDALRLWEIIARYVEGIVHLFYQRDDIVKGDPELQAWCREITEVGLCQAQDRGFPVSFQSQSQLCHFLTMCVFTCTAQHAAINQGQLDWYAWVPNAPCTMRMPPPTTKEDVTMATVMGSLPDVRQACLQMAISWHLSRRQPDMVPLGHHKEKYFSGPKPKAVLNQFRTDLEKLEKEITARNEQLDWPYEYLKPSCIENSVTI
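Hydroperoxide product was detected by ferrous iron/xylenol orange as the 573 to 405 nm absorbance ratio. Arachidonic acid at 40 uM (final) was turned over for 30 min at room temperature by 150 nM human 12hLO, pH 7.0 Hepes buffer, after 15 min compound preincubation.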
IL1B secr inh: qHTS for Inhibitors of Inflammasome Signaling: IL-1-beta AlphaLISA Primary Screen; 360,000 tested, 4.7% active; AID 743279, 2014; activity change, % at 57.5 µM; THP-1 LPS/ATP IL-1B secretion, AlphaLISA, 16 h; hits give low values; in the data active = activity change below about -50%; inconclusive = mostly about -30% to -49%
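Secreted IL-1B measured by AlphaLISA bead assay after 16 h compound exposure of THP-1 cells; compounds (final up to 57.5 uM) added 1 h before LPS (250 ng/mL) and ATP (1.25 mM) stimulation; lower signal means less secretion.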
* hit, by the source's call; ? = inconclusive; . = not tested or not shown; [ ] = remark or other dose. This is one part of a sample in which hits are shown more often than they occur. Unless noted, calls come from the whole dose curve; as a rule, active = well fitted curve in the direction sought with a large enough effect; inconclusive = small, poorly fitted or top-dose-only effect, or another doubt; inactive = no such curve, though single readings can be large; an effect the other way counts as inactive or inconclusive. Unless noted, % is set by controls: 0 for no effect and ±100 for the full control effect.

SMILES | HT1080 IDH1KD tx | TDP1 cell noCPT | DT40 TDP1 CPT | HT1080-NT tox | 12-LOX inh | IL1B secr inh
COC(=O)c1sccc1NC(=O)c1cccc(F)c1 | -5% | -8% | -15% | 1% | 7% | 14
Cc1ccc(C(=O)NCCc2ccccc2)cc1 | 0% | ? | -2% | -2% | . | -8
CC(C)(C)CC(C)(C)N=C1Nc2ccc([N+](=O)[O-])cc2N[C@]12C[C@H]1CCCC(=O)N3CC[C@@H](C2)[C@@H]13 | . | 11µM* | 18µM* | . | . | .
CCOC(=O)N1CCN(c2c(NCc3ccc(Cl)cc3)c(=O)c2=O)CC1 | 5.8µM* | 5.8µM* | 4.1µM* | ? | 29%[57.4 µM] | 0
CCOc1ccccc1NC(=O)c1c(NC(=O)c2cccc(C)c2)sc2c1CCCC2 | . | 23µM* | ? | . | 0% | .
CN1c2ccccc2N(C)C1(C)c1cccc2ccccc12 | -3% | 3.3µM* | 5.8µM* | 0% | 35µM* | 40
CC(NS(=O)(=O)Cc1ccccc1)C(=O)O (stereo not drawn) | . | . | . | . | -3% | .
CC1C(=O)CC(c2ccc([N+](=O)[O-])cc2)NC1c1ccc([N+](=O)[O-])cc1 (stereo not drawn) | ? | ? | ? | ? | 0% | -19
COc1cccc(OCCn2cc(C=O)c3ccccc32)c1 | -16% | ? | 17% | -5% | 0% | -10
Cc1ccnc(NC(=O)c2nccnc2N)c1 | . | . | . | . | -81% | .
CC(NC(=O)CCCCCNC(=O)N1CCn2c1nc1ccccc12)c1ccccc1 (stereo not drawn) | -1% | -36% | 15µM* | -8% | -1% | -53*
CC(C)CN1C[C@@H](NC(=O)c2cccnc2)C[C@H]1CO | . | . | . | . | 7% | .
N#Cc1c2c(c(NCc3ccco3)n3c1nc1ccccc13)CCC2 | 7% | 21µM* | -59% | 2% | 16% | 55
O=C(NC1CCCCC1)C(c1ccc(C(F)(F)F)cc1)n1c(=O)c(-c2ccco2)nc2ccccc21 (stereo not drawn) | -16% | ? | 1.6µM* | -22% | ? | -9
COc1ccc(C(=O)NCCn2cc(SCC(=O)Nc3nnc(C)s3)c3ccccc32)cc1 | -5% | ? | ? | 2% | -19% | -13
O=C(NCCc1noc(C2CC2)n1)C1CCC1 | . | . | . | . | -5% | .
Cc1cccc(C(=O)OCc2ncc(-c3ccccc3)o2)c1O | . | . | . | . | -1% | .
CC(NC(=O)CCc1c[nH]c2ccccc12)c1cccs1 (stereo not drawn) | . | . | . | . | 15% | .
CC(=O)OC(COC1CC2CCC1(C)C2(C)C)C[N+]1(C)CCCCC1 (stereo not drawn) | . | . | . | . | 13µM* | .
O=C1COc2ccc(C(=O)CSc3nnc(Cc4cccs4)n3-c3ccc(Cl)cc3)cc2N1 | ? | 18µM* | 18µM* | 9%[9.24 µM] | -13% | 0
COc1ccccc1CN1CN(S(=O)(=O)c2ccccc2)c2nc3ccccc3nc21 | -5% | ? | 15µM* | -7% | 0% | 7
CCOc1ccc(-c2nnc3ccc(SCC(=O)Nc4nc5ccc(C)cc5s4)nn23)cc1 | 9% | 26µM* | ? | -1% | -24% | 33
CC(/C=C/C=C/c1ccccc1)=N\NC(=O)C1CC1c1ccc(C(C)(C)C)cc1 (stereo not drawn) | . | . | . | . | 7% | .
Cn1c(SCC(=O)c2ccc3c(c2)NC(=O)CO3)nc2ccccc21 | 30% | ? | ? | 10% | 0% | 43
CC(C)C(NC(=O)c1c(F)cccc1F)C(=O)NCc1cnn(-c2ccccc2)c1 (stereo not drawn) | . | . | . | . | -41% | .
SMILES | HT1080 IDH1KD tx | TDP1 cell noCPT | DT40 TDP1 CPT | HT1080-NT tox | 12-LOX inh | IL1B secr inh
CCCOc1cccc(NC(=O)c2c(-c3ccccc3Cl)noc2C)c1 | . | 8.2µM* | 9.2µM* | . | -10% | .
CCc1ccc(/C=N/NC(=O)c2cc(C3CC3)nc3ccc(Br)cc23)s1 | 5.8µM* | 4.6µM* | 2.6µM* | 6.5µM* | ? | 24
COc1cc(-c2nnc(SCCOc3ccccc3)o2)cc(OC)c1OC | . | 16µM* | ? | . | -15% | .
COc1cc(C)nc(N(Cc2ccccc2)S(=O)(=O)c2ccccc2)n1 | -10% | ? | ? | -5% | 21% | -15
Cc1ccc(NC(=O)C(=O)NCC2CCCN2S(=O)(=O)c2cccs2)c(C)c1 (stereo not drawn) | -11% | ? | 18µM* | -2% | 20% | -10
CC1CC(C)CN(C(=O)c2ccc3ccccc3c2)C1 (stereo not drawn) | 13% | ? | ? | 8% | -10% | -51*
Cc1noc(C)c1-c1ccc(C(=O)NCCN2CCOCC2)c2occc12 | 5% | 29µM* | ? | 8% | -38% | 0
Fc1cccc(-c2nn3c(CN4CCOCC4)nnc3s2)c1 | . | . | . | . | -1% | .
Cc1ccnc(NC(=O)Cc2ccc(-c3ccccc3)cc2)c1 | ? | ? | ? | ? | 0% | ?
CCCCCCCC[N+](C)(C)CCCCCCCC | . | 1.5µM* | 1.7µM* | . | . | .
Cc1cccc(-n2ccc(=O)c(C(=O)Nc3ccc(S(=O)(=O)N4CCOCC4)cc3)n2)c1 | -2% | 23µM* | ? | -3% | 4% | -21
COc1ccc2c(c1)OC[C@H]1[C@H]2N2C(=O)c3cc(OC)c(OC)cc3NC(=O)[C@@]2(C)[C@H]1c1ccccc1 | ? | 16µM* | 29µM* | ? | -14% | 0
CC(Sc1ncnc2nc[nH]c12)C(=O)NCc1ccc(Cl)cc1 (stereo not drawn) | . | . | . | . | -15% | .
COc1ccc(C2C(CN3CCOCC3)C(=O)N2c2ccccc2)cc1 (stereo not drawn) | 0% | ? | -3% | 8% | -18% | 15
CCOc1ccccc1N(C(=O)c1snc(C(N)=O)c1N)C(C(=O)NCc1ccccc1)c1ccc(O)cc1 (stereo not drawn) | ? | ? | 23µM* | -29% | 1% | -67*
COc1ccc(N2CCN(C(CNC(=O)c3ccc(C)cc3)c3ccc4c(c3)OCO4)CC2)cc1 (stereo not drawn) | . | 5.8µM* | 8.2µM* | . | 4% | .
Cc1ccc(C(=O)N(C)C)cc1NC(=O)CC1CC2CCC1C2 (stereo not drawn) | . | . | . | . | -30% | .
COCCNC(=O)N1CCc2nn(CC3CC3)c(=O)n2CC1 | . | . | . | . | 11% | .
